Results published in PubChem BioAssay (Tox21).
Results filed as inconclusive are left out. A call without a number means that no potency is given here. Calls of active or inactive are those of the source. Unless noted, the call rests on the fitted dose curve; in most records, active means well fitted curve in the direction sought with a large enough effect in the repeat runs; inconclusive means weak or mixed curves; inactive means no such curve, though single readings can be large; an effect the other way counts as inactive or inconclusive.

Legend:
[1] = qHTS assay to identify small molecule antagonists of the thyroid receptor (TR) signaling pathway - cell viability counter screen (AID 743064); further: nearly all actives have a fitted effect of over 50% in size; further: potency means the concentration at half of the fitted maximal effect
Method in brief: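 Rat GH3 pituitary tumor cells stably expressing two TR response elements driving luciferase were plated, rested 4 h, then dosed with library compounds and T3 (1 nM final). After 23.5 h at 37 °C, CellTiter-Fluor was added for 30 min and fluorescence recorded.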

[2] = tested on: thyroid hormone receptor (rat, GH3 cells); experiment: qHTS assay to identify small molecule agonists of the thyroid receptor (TR) signaling pathway (AID 743066; calls by dose curve)
[3] = molecular target: Estrogen receptor (Homo sapiens) (UniProt P03372); experiment: qHTS assay to identify small molecule antagonists of the estrogen receptor alpha (ER-alpha) signaling pathway (AID 743069; active means well fitted curve in the direction sought with a large enough effect in the signal ratio in the repeat runs, not every such curve was filed as active; the % refers to the signal ratio)
Method in brief: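 ER-alpha-UAS-bla GripTite HEK293 line; 2% charcoal-stripped FBS overnight; plated, 4 hr 37C/5% CO2; cpd in DMSO + 17beta-estradiol, 18 hr 37C; LiveBLAzer B/G FRET substrate 2 hr RT; fluorescence intensity.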

[4] = qHTS assay to identify small molecule antagonists of the estrogen receptor alpha (ER-alpha) signaling pathway - cell viability counter screen (AID 743074; calls by dose curve;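 further: HEK293 cells carrying ER-alpha-UAS-bla reporter stimulated with 17beta-estradiol; nearly all actives have a fitted effect of over 45% in size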)
[5] = molecular target: Estrogen receptor (Homo sapiens) (UniProt P03372); experiment: qHTS assay to identify small molecule agonists of the estrogen receptor alpha (ER-alpha) signaling pathway (AID 743075; calls by dose curve;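 further: HEK293 GripTite cells with ER-alpha and UAS-driven beta-lactamase reporter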)
[6] = molecular target: Estrogen receptor (Homo sapiens) (UniProt P03372); experiment: qHTS assay to identify small molecule agonists of the estrogen receptor alpha (ER-alpha) signaling pathway using the BG1 cell line (AID 743079); further: nearly all actives have a fitted effect of over 20% in size; further: potency means the concentration at half of the fitted maximal effect
[7] = qHTS assay to identify small molecule antagonists of the estrogen receptor alpha (ER-alpha) signaling pathway using the BG1 cell line - cell viability counter screen (AID 743081);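 further: compound given together with 17beta-estradiol as the ER stimulus; series mostly up to about 70 µM; nearly all actives have a fitted effect of over 45% in size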
Aromatase (Homo sapiens) = Aromatase (Homo sapiens) (UniProt P11511); experiment: qHTS assay to identify aromatase inhibitors (AID 743083); further: series mostly up to about 70 µM; nearly all actives have a fitted effect of over 55% in size
[8] = qHTS assay to identify aromatase inhibitors - cell viability counter screen (AID 743084);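 further: cells stimulated with testosterone during compound exposure; nearly all actives have a fitted effect of over 55% in size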
[9] = qHTS assay to identify small molecule that activate the aryl hydrocarbon receptor (AhR) signaling pathway - cell viability counter screen (AID 743086);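 further: HepG2 liver cells carrying the AhR DRE luciferase reporter; series mostly up to about 70 µM; nearly all actives have a fitted effect of over 45% in size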
Method in brief: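 Cytotoxicity counter screen: CellTiter-Fluor signal (30 min, 37 C) in 4000 HepG2 cells/well carrying the DRE-luciferase reporter, following 24 h compound exposure at 37 C.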

[10] = molecular target: Peroxisome proliferator-activated receptor gamma (Homo sapiens) (UniProt P37231); experiment: qHTS assay to identify small molecule agonists of the peroxisome proliferator-activated receptor gamma (PPARg) signaling pathway (AID 743094; active means well fitted activation curve with a large enough effect in the signal ratio in the repeat runs, not every such curve was filed as active; the % refers to the signal ratio)
Method in brief: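 Compounds dissolved in DMSO were added to PPARg UAS-bla HEK293H cells for 17 h at 37C, and reporter expression was quantified by fluorescence intensity after 1 h with LiveBLAzer B/G FRET substrate.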

[11] = molecular target: Peroxisome proliferator-activated receptor gamma (Homo sapiens) (UniProt P37231); experiment: qHTS assay to identify small molecule antagonists of the peroxisome proliferator-activated receptor gamma (PPARg) signaling pathway (AID 743191; calls by dose curve; further: series mostly up to about 63 µM; nearly all actives have a fitted effect of over 30% in size)
Method in brief: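 Beta-lactamase reporter under UAS control in HEK293H PPARg-bla cells; compound treatment 17 h at 37C. Read-out: fluorescence intensity after 1 h room-temperature incubation with LiveBLAzer B/G FRET substrate.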

[12] = qHTS assay to identify small molecule antagonists of the peroxisome proliferator-activated receptor gamma (PPARg) signaling pathway - cell viability counter screen (AID 743194); further: nearly all actives have a fitted effect of over 55% in size
Method in brief: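 Viability was measured as CellTiter-Glo luminescence in GeneBLAzer PPARg UAS-bla HEK293H cells. These cells had been exposed 17 h at 37 C to compounds together with rosiglitazone at 50 nM final, with the beta-lactamase readout taken in the same wells.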

[13] = qHTS assay for small molecule agonists of the antioxidant response element (ARE) signaling pathway (AID 743202; active means well fitted activation curve with a large enough effect in the signal ratio in the repeat runs, not every such curve was filed as active; the % refers to the signal ratio; further: potency means the concentration at half of the fitted maximal effect)
Method in brief: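 Quantitative high-throughput format in HepG2 cells bearing an integrated ARE-beta-lactamase reporter. Compound exposure lasted 16 h at 37 C, and fluorescence was read 2 h after adding LiveBLAzer B/G substrate at room temperature.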

[14] = qHTS assay for small molecule agonists of the antioxidant response element (ARE) signaling pathway - cell viability counter screen (AID 743203; calls by dose curve; further: nearly all actives have a fitted effect of over 55% in size)
Method in brief: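 Following 16 hrs of compound treatment at 37C, HepG2 cells with an ARE-controlled beta-lactamase gene were lysed with CellTiter-Glo. Luminescence was read after 30 min at room temperature.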

[15] = qHTS assay for small molecule activators of the heat shock response signaling pathway - cell viability counter screen (AID 743209); further: nearly all actives have a fitted effect of over 50% in size
Method in brief: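 Readout: CellTiter-Glo luminescence, 30 min at room temperature. System: HSE-bla HeLa cells, 1500/well, plated overnight. Treatment: compounds in DMSO, 5 h at 37 C.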

[16] = qHTS assay for small molecule activators of the heat shock response signaling pathway (AID 743210; active means well fitted activation curve with a large enough effect in the signal ratio in the repeat runs, with a control signal flat, not every such curve was filed as active; the % refers to the signal ratio;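 further: HeLa cells with beta-lactamase reporter driven by heat shock elements; series mostly up to about 63 µM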)
Method in brief: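 HeLa HSE-bla cells, overnight plating; cpd in DMSO 5 h, 37 C; LiveBLAzer B/G FRET substrate 2.5 h RT; fluorescence intensity read.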

[17] = molecular target: Aryl hydrocarbon receptor (Homo sapiens) (UniProt P35869); experiment: qHTS assay to identify small molecule that activate the aryl hydrocarbon receptor (AhR) signaling pathway (AID 743085); further: nearly all actives have a fitted effect of over 15% in size; further: potency means the concentration at half of the fitted maximal effect;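 on activation: HG2L7.5c1 human HepG2 liver cells with stably integrated DRE-driven firefly reporter; series mostly up to about 70 µM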
Method in brief: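 Compounds were tested in HepG2 hepatocellular carcinoma cells harbouring a stably integrated luciferase gene under control of 20 DREs. Increased reporter signal after 24 h treatment at 37C was taken as AhR activation.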

[18] = qHTS assay to identify small molecule antagonists of the thyroid receptor (TR) signaling pathway (AID 743065)
Method in brief: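 Antagonism measured as loss of luciferase signal in GH3 cells stably carrying a TRE-luciferase reporter, co-treated with compound and T3 (1 nM final) for 23.5 h at 37 C. Viability was read in the same well by CellTiter-Fluor.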

[19] = qHTS assay to identify small molecule antagonists of the estrogen receptor alpha (ER-alpha) signaling pathway using the BG1 cell line (AID 743080; calls by dose curve;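 further: BG1 cells stimulated with 17beta-estradiol alongside compound; series mostly up to about 70 µM; nearly all actives have a fitted effect of over 25% in size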)
Method in brief: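 BG1-Luc-4E2 cells (endogenous full-length ER-alpha, 4xERE luciferase) hormone-starved 5 days in charcoal-stripped FBS, plated 4,000/well for 24 h, then compound plus 17beta-estradiol for 21.5 h at 37 C; ONE-Glo luminescence read.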

Sequence of Peroxisome proliferator-activated receptor gamma (Homo sapiens) (P37231 whole entry, looked up): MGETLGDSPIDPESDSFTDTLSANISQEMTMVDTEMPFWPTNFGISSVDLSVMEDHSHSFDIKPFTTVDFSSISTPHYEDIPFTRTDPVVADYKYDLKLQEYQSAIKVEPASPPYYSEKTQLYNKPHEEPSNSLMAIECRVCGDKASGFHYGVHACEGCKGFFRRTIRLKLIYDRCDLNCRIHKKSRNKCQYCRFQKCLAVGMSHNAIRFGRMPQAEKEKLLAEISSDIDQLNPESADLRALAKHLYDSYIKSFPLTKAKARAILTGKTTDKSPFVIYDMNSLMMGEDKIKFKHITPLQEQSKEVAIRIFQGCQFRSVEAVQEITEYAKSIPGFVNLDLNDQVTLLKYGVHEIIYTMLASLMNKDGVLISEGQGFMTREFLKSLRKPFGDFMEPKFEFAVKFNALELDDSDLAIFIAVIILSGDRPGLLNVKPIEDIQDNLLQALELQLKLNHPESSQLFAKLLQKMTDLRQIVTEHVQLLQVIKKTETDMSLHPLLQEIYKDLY
Sequence of Aryl hydrocarbon receptor (Homo sapiens) (P35869 whole entry, looked up): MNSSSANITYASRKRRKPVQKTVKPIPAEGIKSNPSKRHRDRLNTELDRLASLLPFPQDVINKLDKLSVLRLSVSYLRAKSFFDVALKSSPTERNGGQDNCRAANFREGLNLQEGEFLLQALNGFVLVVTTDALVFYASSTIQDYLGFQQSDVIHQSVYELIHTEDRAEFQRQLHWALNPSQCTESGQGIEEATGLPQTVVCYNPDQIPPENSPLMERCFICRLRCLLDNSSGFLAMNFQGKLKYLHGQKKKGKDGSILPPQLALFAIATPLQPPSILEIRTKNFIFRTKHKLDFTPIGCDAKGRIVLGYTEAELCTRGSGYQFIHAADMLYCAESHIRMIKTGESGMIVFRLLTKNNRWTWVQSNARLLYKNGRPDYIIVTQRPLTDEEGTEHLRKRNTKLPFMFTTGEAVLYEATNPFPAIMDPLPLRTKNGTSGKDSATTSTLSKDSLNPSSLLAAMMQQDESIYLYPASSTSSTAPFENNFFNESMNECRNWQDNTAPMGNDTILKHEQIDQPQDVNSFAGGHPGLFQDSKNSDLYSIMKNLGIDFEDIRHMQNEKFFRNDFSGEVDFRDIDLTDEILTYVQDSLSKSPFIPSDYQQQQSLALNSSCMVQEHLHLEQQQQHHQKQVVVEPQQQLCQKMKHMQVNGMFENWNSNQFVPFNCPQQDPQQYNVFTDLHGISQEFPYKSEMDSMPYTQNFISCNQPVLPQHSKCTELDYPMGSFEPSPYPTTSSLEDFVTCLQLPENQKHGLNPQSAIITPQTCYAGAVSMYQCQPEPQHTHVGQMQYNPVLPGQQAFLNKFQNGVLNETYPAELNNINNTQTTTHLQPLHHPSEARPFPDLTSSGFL
Sequence of Estrogen receptor (Homo sapiens) (P03372 whole entry, looked up): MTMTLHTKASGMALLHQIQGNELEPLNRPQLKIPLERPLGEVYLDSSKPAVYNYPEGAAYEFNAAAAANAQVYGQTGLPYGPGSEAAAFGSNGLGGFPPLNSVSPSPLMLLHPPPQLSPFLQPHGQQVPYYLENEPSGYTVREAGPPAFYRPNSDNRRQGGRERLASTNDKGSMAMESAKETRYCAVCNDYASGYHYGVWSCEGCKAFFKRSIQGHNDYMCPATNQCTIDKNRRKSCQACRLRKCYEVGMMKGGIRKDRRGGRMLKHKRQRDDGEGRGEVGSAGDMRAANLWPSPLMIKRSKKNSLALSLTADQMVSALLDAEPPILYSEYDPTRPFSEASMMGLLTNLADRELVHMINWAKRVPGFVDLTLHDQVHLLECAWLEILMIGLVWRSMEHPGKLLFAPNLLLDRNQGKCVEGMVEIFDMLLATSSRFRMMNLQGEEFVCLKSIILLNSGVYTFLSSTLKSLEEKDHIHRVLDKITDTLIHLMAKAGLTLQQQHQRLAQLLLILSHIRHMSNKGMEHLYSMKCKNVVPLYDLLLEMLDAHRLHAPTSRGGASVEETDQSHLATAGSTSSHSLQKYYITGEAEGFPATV
Sequence of Aromatase (Homo sapiens) (P11511 whole entry, looked up): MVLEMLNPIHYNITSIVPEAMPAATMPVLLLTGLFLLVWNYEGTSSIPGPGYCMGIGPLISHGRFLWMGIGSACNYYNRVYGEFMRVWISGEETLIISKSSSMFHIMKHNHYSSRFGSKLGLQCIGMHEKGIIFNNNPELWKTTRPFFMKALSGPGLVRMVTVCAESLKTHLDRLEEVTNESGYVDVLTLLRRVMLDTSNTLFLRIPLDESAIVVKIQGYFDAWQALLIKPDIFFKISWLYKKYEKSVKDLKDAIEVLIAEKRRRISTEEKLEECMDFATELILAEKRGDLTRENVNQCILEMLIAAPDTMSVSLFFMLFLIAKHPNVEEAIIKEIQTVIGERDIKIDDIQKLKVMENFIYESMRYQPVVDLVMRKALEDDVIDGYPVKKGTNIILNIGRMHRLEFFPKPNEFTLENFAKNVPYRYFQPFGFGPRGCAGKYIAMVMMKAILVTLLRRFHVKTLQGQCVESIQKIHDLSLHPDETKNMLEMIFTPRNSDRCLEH

SMILES	Potency [1]	outcome [2]	outcome [3]	outcome [4]	Potency [5]	Potency [6]	Potency [7]	outcome (Aromatase (Homo sapiens))	Potency [8]	Potency [9]	Potency [10]	outcome [11]	outcome [12]	Potency [13]	outcome [14]	Potency [15]	outcome [16]	Potency [17]	Potency [18]	outcome [19]
C[C@H]1[C@@H](c2ccccc2)NC(=O)N1C	inactive	inactive	inactive	inactive	inactive	inactive	inactive	inactive	inactive	inactive	inactive	inactive	inactive	inactive	inactive	inactive	inactive			
CCCCCCCCCOC(=O)c1ccccc1C(=O)OCCCCCCCCC	inactive	inactive	inactive	inactive	inactive	inactive	inactive	inactive	inactive	inactive	inactive		inactive	inactive	inactive	inactive	inactive	inactive		
CN(C)CCCO[C@@H]1[C@H]2OC(C)(C)O[C@H]2O[C@@H]1C(O)CO (stereo partly specified)		inactive	inactive	inactive	inactive	inactive	inactive	inactive	inactive	inactive	inactive	inactive	inactive	inactive	inactive	inactive	inactive	inactive	inactive	inactive
COC(=O)CCCCC(=O)O		inactive	inactive	inactive	inactive	inactive	inactive	inactive	inactive	inactive	inactive	inactive	inactive	inactive	inactive	inactive	inactive	inactive	inactive	inactive
Cc1ccnc(N)c1	inactive	inactive		inactive			inactive	inactive	inactive		inactive	inactive	inactive	inactive	inactive	inactive	inactive			
CC(O)COC(C)(C)C (stereo unspecified)	inactive	inactive		inactive			inactive	inactive	inactive	inactive	inactive	inactive	inactive	inactive		inactive	inactive	inactive		
CCOCCOCC	inactive	inactive	inactive	inactive	inactive	inactive	inactive	inactive	inactive	inactive	inactive		inactive	inactive	inactive	inactive	inactive	inactive		inactive
CCNC(=O)NCc1cccc(Cl)c1		inactive	inactive	inactive	inactive	inactive	inactive	inactive	inactive	inactive	inactive	inactive	inactive	inactive	inactive	inactive	inactive	inactive	inactive	inactive
CCCCCCCCCOC(=O)CCCCC(=O)OCCCCCCC	inactive			inactive			inactive	inactive	inactive	inactive	inactive		inactive		inactive	inactive	inactive	inactive		
C=CCN1C[C@H](C(=O)N(CCCN(C)C)C(=O)NCC)C[C@@H]2c3cccc4[nH]cc(c34)C[C@H]21	3.76 µM (active)		inactive	inactive	inactive	inactive		inactive	inactive	inactive	inactive	inactive	inactive	inactive	inactive	inactive	inactive	inactive		inactive
Cc1ccc2c(c1)C(=O)c1ccccc1C2=O	inactive	inactive		inactive	inactive	34.2 µM (active)	inactive	inactive	inactive		inactive		inactive	54.3 µM (active)	inactive	inactive	inactive	48.4 µM (active)		
CC(Oc1cc(Cl)ccc1Cl)C(=O)O (stereo unspecified)	inactive	inactive		inactive			inactive	inactive		inactive	inactive	inactive	inactive		inactive	inactive	inactive	inactive		
O=Cc1cc2ccccc2o1	inactive			inactive			inactive	inactive	inactive	inactive	inactive	inactive	inactive		inactive	inactive	inactive	inactive		
NCc1ccc(S(N)(=O)=O)cc1	inactive	inactive		inactive			inactive	inactive	inactive	inactive	inactive	inactive	inactive	inactive	inactive	inactive	inactive	inactive		
Nc1nc(-c2ccccc2)c(Br)c(=O)[nH]1	inactive		inactive	inactive	inactive	inactive	inactive	inactive	inactive	inactive	inactive	inactive	inactive	inactive	inactive	inactive	inactive			inactive
CC(C)OC(=O)CCC(=O)OC(C)C	inactive	inactive		inactive			inactive	inactive	inactive	inactive	inactive		inactive			inactive	inactive	inactive		
OC1OCCOC1O (stereo unspecified)	inactive	inactive	inactive	inactive	inactive	inactive	inactive	inactive	inactive	inactive			inactive	inactive		inactive	inactive	inactive		inactive
CC(C)OC(=O)OCOP(=O)(CO[C@H](C)Cn1cnc2c(N)ncnc21)OCOC(=O)OC(C)C	inactive	inactive	inactive	inactive	inactive	inactive	inactive		inactive	inactive	inactive	inactive	inactive	11.9 µM (active)	inactive	inactive	inactive	inactive		inactive

SMILES	Potency [1]	outcome [2]	outcome [3]	outcome [4]	Potency [5]	Potency [6]	Potency [7]	outcome (Aromatase (Homo sapiens))	Potency [8]	Potency [9]	Potency [10]	outcome [11]	outcome [12]	Potency [13]	outcome [14]	Potency [15]	outcome [16]	Potency [17]	Potency [18]	outcome [19]
Cc1cccc(Cl)c1	inactive	inactive		inactive			inactive	inactive	inactive	inactive	inactive		inactive	inactive	inactive	inactive	inactive	inactive		
C#CCN[C@@H]1CCc2ccccc21		inactive	inactive	inactive	inactive	inactive	inactive	inactive	inactive	inactive	inactive	inactive	inactive	inactive	inactive		inactive	inactive	inactive	inactive
CC(=O)C(C)O (stereo unspecified)	inactive			inactive			inactive	inactive	inactive		inactive	inactive	inactive	inactive	inactive	inactive	inactive	inactive		
O=C(O)[C@H](O)c1ccccc1	inactive	inactive	inactive	inactive	inactive		inactive	inactive	inactive		inactive	inactive	inactive	inactive	inactive	inactive	inactive	inactive		inactive
CC(C)=CCC[C@@](C)(O)[C@H]1CC=C(C)CC1	inactive	inactive		inactive			inactive	inactive	inactive		inactive	inactive	inactive	inactive	inactive	inactive		inactive		
Nc1nnnn1-c1ccccc1	inactive	inactive	inactive	inactive	inactive	inactive	inactive	inactive	inactive		inactive	inactive	inactive	inactive	inactive	inactive	inactive	inactive		inactive
CCCCOCCOC(=O)COc1ccc(Cl)cc1Cl	inactive	inactive	inactive	inactive	inactive		inactive	inactive	inactive		inactive		inactive	inactive	inactive	inactive	inactive	inactive		inactive
C=C(C)[C@@H]1CC=C(C)CC1	inactive		inactive	inactive	inactive		inactive	inactive	inactive	inactive					inactive	inactive	inactive	inactive		inactive
O=C(CCCCC(=O)Nc1c(I)cc(I)c(C(=O)O)c1I)Nc1c(I)cc(I)c(C(=O)O)c1I	inactive	inactive	inactive	inactive	inactive	inactive		inactive	inactive	inactive	inactive	inactive	inactive	inactive		inactive	inactive	inactive		
CC(=O)OC1CCCCC1C(C)(C)C (stereo unspecified)		inactive	inactive	inactive	inactive	inactive	inactive	inactive	inactive	inactive	inactive	inactive	inactive	inactive	inactive	inactive	inactive	inactive	inactive	inactive
Fc1ccccc1		inactive	inactive	inactive	inactive	inactive	inactive	inactive	inactive	inactive			inactive			inactive	inactive		inactive	inactive
CCC[C@@H]1C[C@@H](C(=O)N[C@@H]([C@H]2O[C@H](SC)[C@H](O)[C@@H](O)[C@H]2O)[C@@H](C)O)N(C)C1		inactive	inactive	inactive	inactive	inactive	inactive	inactive	inactive		inactive		inactive	inactive	inactive	inactive	inactive	inactive	inactive	inactive
CC/C=C\CCOC(=O)c1ccccc1O		inactive	inactive	inactive	inactive	inactive	inactive	inactive	inactive	inactive	inactive	inactive	inactive	inactive		inactive	inactive	inactive	inactive	inactive
COc1ccc(CCO)cc1		inactive		inactive			inactive	inactive	inactive	inactive	inactive			inactive	inactive	inactive	inactive	inactive	inactive	
CC(=O)O[Si](C)(OC(C)=O)OC(C)=O		inactive		inactive			inactive	inactive	inactive	inactive	inactive	inactive	inactive	inactive		inactive	inactive	inactive	inactive	
CCO		inactive	inactive	inactive	inactive	inactive	inactive	inactive	inactive	inactive	inactive	inactive		inactive	inactive	inactive	inactive	inactive		inactive
c1ccc2cnccc2c1		inactive	inactive	inactive	inactive	inactive	inactive	inactive	inactive	inactive	inactive	inactive	inactive		inactive	inactive	inactive	inactive		inactive
